From ChEMBL document CHEMBL1961873, “Compounds: GSK PKIS; Assays: Nanosyn kinase panel” (2012)

Columns and labels:
[1] = biological target: Leukocyte tyrosine kinase receptor (Homo sapiens) (UniProt P29376); conditions: at 1 µM;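 also: each value is the mean inhibition of LTK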
[2] = biological target: Tyrosine-protein kinase Lyn (Homo sapiens) (UniProt P07948); conditions: at 0.1 µM
[3] = biological target: Tyrosine-protein kinase Lyn (Homo sapiens) (UniProt P07948); conditions: at 1 µM
[4] = biological target: Tyrosine-protein kinase Lyn (Homo sapiens) (UniProt P07948); conditions: at 0.1 µM; remark: listed apart in the source
[5] = biological target: Tyrosine-protein kinase Lyn (Homo sapiens) (UniProt P07948); conditions: at 1 µM; remark: listed apart in the source
[6] = biological target: T1, Tyrosine-protein kinase Mer (Homo sapiens) (UniProt Q12866); conditions: at 0.1 µM
T1 sequence (whole entry): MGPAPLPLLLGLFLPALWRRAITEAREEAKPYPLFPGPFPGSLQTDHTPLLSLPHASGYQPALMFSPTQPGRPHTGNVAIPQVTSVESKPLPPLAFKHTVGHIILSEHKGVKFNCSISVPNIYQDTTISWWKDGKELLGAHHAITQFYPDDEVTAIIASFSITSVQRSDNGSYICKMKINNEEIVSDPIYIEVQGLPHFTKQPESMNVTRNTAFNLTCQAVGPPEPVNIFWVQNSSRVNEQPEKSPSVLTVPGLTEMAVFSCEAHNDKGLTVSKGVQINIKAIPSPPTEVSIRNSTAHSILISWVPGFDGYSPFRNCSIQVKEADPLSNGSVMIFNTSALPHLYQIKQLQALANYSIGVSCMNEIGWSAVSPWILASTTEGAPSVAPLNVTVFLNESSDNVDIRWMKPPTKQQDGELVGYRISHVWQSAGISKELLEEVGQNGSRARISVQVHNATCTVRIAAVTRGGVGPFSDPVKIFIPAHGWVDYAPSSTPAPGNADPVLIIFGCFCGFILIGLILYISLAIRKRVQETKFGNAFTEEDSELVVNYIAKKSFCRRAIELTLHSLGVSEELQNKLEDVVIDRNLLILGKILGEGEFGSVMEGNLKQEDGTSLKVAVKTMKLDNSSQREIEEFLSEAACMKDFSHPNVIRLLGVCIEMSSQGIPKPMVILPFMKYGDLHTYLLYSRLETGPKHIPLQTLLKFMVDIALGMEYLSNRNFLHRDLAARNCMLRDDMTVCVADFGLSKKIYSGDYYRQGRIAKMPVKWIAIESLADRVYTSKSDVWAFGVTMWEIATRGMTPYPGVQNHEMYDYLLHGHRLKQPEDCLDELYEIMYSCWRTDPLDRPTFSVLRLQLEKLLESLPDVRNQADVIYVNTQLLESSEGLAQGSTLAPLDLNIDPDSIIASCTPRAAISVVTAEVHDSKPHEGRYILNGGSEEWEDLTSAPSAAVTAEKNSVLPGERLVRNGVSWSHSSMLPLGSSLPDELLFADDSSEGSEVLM

[7] = biological target: T1, Tyrosine-protein kinase Mer (Homo sapiens); conditions: at 1 µM
[8] = biological target: Hepatocyte growth factor receptor (Homo sapiens) (UniProt P08581); conditions: at 0.1 µM
[9] = biological target: Hepatocyte growth factor receptor (Homo sapiens) (UniProt P08581); conditions: at 1 µM
[10] = biological target: T2, Muscle, skeletal receptor tyrosine-protein kinase (Homo sapiens) (UniProt O15146); conditions: at 0.1 µM
T2 sequence (whole entry): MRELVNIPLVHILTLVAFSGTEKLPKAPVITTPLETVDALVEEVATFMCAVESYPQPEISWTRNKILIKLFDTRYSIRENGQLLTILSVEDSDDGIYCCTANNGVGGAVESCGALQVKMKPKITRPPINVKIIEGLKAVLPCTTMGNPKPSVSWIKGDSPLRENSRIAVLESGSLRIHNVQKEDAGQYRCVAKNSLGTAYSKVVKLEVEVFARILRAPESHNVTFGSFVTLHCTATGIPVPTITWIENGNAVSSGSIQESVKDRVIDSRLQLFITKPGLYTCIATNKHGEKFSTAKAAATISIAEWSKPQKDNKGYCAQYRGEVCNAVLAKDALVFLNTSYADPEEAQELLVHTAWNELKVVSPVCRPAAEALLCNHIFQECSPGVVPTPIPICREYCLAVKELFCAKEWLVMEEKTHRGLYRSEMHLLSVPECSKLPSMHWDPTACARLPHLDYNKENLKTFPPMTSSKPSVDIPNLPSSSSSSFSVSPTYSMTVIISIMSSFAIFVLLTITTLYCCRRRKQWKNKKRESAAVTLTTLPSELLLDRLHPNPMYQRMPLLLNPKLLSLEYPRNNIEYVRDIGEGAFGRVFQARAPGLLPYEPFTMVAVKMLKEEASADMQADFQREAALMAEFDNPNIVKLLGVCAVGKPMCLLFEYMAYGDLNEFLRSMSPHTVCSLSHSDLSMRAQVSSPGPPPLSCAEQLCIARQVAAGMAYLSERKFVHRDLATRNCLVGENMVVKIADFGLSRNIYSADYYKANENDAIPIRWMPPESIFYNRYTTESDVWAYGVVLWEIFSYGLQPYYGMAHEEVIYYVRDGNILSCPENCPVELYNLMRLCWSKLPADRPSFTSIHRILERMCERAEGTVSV

[11] = biological target: T2, Muscle, skeletal receptor tyrosine-protein kinase (Homo sapiens); conditions: at 1 µM
[12] = biological target: Platelet-derived growth factor receptor alpha (Homo sapiens) (UniProt P16234); conditions: at 0.1 µM
[13] = biological target: Platelet-derived growth factor receptor alpha (Homo sapiens) (UniProt P16234); conditions: at 1 µM
[14] = tested on: Platelet-derived growth factor receptor alpha (Homo sapiens), P16234 [D842V]; conditions: at 0.1 µM
Chain of Platelet-derived growth factor receptor alpha (Homo sapiens), P16234 [D842V] (P16234 whole entry D842V): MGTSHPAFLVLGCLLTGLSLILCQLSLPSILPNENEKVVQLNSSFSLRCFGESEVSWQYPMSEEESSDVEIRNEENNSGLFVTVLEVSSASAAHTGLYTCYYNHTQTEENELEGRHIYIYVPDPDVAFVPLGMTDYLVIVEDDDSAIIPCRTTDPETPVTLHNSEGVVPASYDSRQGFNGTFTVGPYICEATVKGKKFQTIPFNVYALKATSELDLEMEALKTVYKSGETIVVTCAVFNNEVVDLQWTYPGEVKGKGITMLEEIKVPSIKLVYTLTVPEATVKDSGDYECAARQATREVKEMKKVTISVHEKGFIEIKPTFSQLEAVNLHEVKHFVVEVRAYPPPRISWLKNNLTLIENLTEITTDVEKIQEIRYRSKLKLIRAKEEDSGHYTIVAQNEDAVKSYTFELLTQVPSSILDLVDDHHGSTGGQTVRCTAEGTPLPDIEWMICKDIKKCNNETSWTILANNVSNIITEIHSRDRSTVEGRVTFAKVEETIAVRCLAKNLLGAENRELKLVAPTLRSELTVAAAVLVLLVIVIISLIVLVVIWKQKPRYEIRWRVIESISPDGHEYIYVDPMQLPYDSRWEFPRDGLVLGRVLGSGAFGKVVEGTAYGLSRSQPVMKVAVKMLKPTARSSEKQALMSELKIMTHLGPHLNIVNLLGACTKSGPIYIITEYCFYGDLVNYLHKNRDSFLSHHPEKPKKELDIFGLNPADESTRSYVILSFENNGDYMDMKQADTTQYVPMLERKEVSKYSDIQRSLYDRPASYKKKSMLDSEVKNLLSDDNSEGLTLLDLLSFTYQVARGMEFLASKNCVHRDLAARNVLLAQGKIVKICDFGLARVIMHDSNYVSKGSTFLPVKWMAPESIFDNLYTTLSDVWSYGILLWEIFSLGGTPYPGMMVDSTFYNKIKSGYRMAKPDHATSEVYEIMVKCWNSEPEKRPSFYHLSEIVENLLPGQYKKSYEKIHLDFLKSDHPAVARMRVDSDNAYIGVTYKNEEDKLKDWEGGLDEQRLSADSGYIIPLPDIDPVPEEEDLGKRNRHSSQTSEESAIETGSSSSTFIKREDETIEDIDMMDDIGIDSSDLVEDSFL

[15] = tested on: Platelet-derived growth factor receptor alpha (Homo sapiens), P16234 [D842V]; conditions: at 1 µM
[16] = tested on: Platelet-derived growth factor receptor alpha (Homo sapiens), P16234 [T674I]; conditions: at 0.1 µM
Chain of Platelet-derived growth factor receptor alpha (Homo sapiens), P16234 [T674I] (P16234 whole entry T674I): as the sequence (P16234 whole entry D842V) above, with T674I, V842D counted along it

[17] = tested on: Platelet-derived growth factor receptor alpha (Homo sapiens), P16234 [T674I]; conditions: at 1 µM
[18] = tested on: Platelet-derived growth factor receptor alpha (Homo sapiens), P16234 [V561D]; conditions: at 0.1 µM
Chain of Platelet-derived growth factor receptor alpha (Homo sapiens), P16234 [V561D] (P16234 whole entry V561D): as the sequence (P16234 whole entry D842V) above, with V561D, V842D counted along it

[19] = tested on: Platelet-derived growth factor receptor alpha (Homo sapiens), P16234 [V561D]; conditions: at 1 µM
[20] = biological target: Platelet-derived growth factor receptor beta (Homo sapiens) (UniProt P09619); conditions: at 0.1 µM;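 also: reported value is the mean percent inhibition of the kinase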
Chain of Platelet-derived growth factor receptor beta (Homo sapiens) (P09619 whole entry): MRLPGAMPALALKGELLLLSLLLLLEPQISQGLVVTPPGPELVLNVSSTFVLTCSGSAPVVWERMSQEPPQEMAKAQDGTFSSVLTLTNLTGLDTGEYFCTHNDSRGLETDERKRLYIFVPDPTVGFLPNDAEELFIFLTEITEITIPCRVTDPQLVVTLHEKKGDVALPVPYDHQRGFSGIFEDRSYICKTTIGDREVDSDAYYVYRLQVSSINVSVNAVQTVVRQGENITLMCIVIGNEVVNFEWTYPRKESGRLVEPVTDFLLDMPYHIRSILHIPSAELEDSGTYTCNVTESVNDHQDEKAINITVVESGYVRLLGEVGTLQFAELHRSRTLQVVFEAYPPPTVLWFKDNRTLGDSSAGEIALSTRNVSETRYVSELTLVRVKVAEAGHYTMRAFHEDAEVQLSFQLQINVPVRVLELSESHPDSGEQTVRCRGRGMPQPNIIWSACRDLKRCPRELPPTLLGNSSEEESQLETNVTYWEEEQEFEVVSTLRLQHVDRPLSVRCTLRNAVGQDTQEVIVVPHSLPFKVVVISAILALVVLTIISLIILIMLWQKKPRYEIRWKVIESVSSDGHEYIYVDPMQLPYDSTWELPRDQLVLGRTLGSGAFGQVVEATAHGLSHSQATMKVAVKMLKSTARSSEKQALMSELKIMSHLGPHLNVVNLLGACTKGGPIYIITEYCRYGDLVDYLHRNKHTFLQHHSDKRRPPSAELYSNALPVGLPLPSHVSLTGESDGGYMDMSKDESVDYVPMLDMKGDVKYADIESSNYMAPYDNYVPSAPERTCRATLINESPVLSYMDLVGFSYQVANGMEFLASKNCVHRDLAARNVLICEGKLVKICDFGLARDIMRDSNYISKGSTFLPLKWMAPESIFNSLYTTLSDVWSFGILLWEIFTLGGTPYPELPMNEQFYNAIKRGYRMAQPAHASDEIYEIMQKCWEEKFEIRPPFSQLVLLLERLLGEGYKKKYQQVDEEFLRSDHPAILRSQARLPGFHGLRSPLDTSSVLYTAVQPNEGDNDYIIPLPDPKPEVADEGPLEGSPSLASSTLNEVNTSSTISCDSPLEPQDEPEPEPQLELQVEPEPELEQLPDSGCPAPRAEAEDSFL

Chain of Tyrosine-protein kinase Lyn (Homo sapiens) (P07948 2-512 limits assumed): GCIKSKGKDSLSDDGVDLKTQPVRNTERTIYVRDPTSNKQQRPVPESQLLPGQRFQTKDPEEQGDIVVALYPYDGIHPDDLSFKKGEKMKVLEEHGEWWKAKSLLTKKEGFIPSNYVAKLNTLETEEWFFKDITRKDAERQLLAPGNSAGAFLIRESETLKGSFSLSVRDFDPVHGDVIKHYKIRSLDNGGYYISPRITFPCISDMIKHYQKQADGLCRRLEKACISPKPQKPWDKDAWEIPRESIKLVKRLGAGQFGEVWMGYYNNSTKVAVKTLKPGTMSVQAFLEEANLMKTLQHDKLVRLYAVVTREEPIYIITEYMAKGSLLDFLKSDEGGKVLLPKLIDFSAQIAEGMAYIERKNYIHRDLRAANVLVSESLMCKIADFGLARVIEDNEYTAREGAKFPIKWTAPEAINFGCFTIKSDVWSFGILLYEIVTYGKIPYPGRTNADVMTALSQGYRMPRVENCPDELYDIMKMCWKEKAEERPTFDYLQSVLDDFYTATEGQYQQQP

Compound | inhibition [1] | inhibition [2] | inhibition [3] | inhibition [4] | inhibition [5] | inhibition [6] | inhibition [7] | inhibition [8] | inhibition [9] | inhibition [10] | inhibition [11] | inhibition [12] | inhibition [13] | inhibition [14] | inhibition [15] | inhibition [16] | inhibition [17] | inhibition [18] | inhibition [19] | inhibition [20]
O=C1NC(=O)C(c2cccc(Cl)c2)=C1Nc1ccc(Cl)c(C(=O)O)c1 | 2.96% | 3.89% | 4.02% | 2.44% | 3.42% | 1.12% | -0.64% | 1.38% | 3.65% | 2.04% | 3.32% | 5.36% | 9.61% | 0.72% | 1.68% | 6.92% | 5.66% | 2.77% | 0.49% | 1.55%
CCC(=O)Nc1ccc(C)c(-c2ccc(C(=O)NCC3CC3)cc2)c1 | 3.92% | 4.52% | 5.05% | 1.69% | 2.75% | 2.88% | 4.95% | 6.02% | 4.29% | 1.96% | 0.72% | 3.2% | 11.6% | 2.61% | 3.14% | 3.93% | 4.6% | 4.95% | 3.77% | -0.7%
Cc1ccc(C(=O)NC2CCC2)cc1-c1ccc(C(=O)NCC2CC2)cc1 | 2.04% | 3.48% | 2.47% | 2.55% | 1.61% | 2.37% | 6.88% | 3.95% | 6.08% | 2.41% | 3.12% | 1.47% | 4.53% | 3.52% | 0.66% | 3.43% | 3.17% | 2.49% | 5.32% | -0.12%
O=C(NCC1CC1)c1ccc(-c2cccc(C(=O)NC3CC3)c2)cc1 | -0.6% | 0.78% | 1.7% | 0.33% | 2.4% | 0.92% | 3.13% | 5.94% | -2.79% | 6.72% | 7.49% | 8.93% | 6.92% | -0.01% | -0.59% | 4.42% | 0.5% | -0.78% | 2.85% | 9.04%
Clc1ccc(CNc2nccc(-c3cnn4ncccc34)n2)cc1 | 0.38% | 3.2% | 5.62% | 1.68% | 3.11% | -0.52% | 0.99% | 2.02% | 7.73% | 3.18% | 3.54% | 4.87% | 15.4% | 0.87% | 4.84% | 0.55% | 2.46% | 1.98% | 7.98% | 3.92%
NC(=O)c1cc(-c2ccc(F)cc2)cc(-c2ccncc2)c1N | 2.67% | 7.55% | 9% | 5% | 5.99% | 1.16% | 0.38% | 3.9% | 8.57% | 3.05% | 1.32% | 3.04% | 7.4% | 1.68% | 12.2% | 4.18% | 7.19% | 3.94% | 4.61% | 2.02%
CCN(CC)Cc1ccc(Nc2nccc(-c3cnn4ncccc34)n2)cc1 | 9.98% | 3.53% | 11.8% | 2.02% | 9.31% | 2.93% | 9.85% | 7.6% | 10.4% | 6.42% | 30.5% | 17.5% | 55.5% | 10.1% | 51.1% | 6.93% | 34.9% | 18% | 64.2% | 29.1%
